60 molecules from PubChem BioAssay AID504444 (National Center for Advancing Translational Sciences (NCATS), 2011) can be followed below.

The whole screen tested about 360,000 compounds, of which about 7,500 (2.1%) were called active. About 20% were inconclusive and are not listed. Calls come from the whole dose curve; as a rule, active = well fitted inhibition curve with a large enough effect; inconclusive = small, poorly fitted or top-dose-only effect, or effect the other way; inactive = flat fitted curve, though single readings scatter. What follows is part of a selection rich in actives, with near analogues and random picks from the rest. A call without a number means that no potency is given here.
Potency is the fitted concentration of half-maximal effect.

The nature of the assay: Nrf2 qHTS screen for inhibitors. Note: nearly all actives have a fitted effect of over 60% in size. Conditions: A549 ARE-Fluc reporter, luciferase luminescence, 18-24 h; series mostly up to 46 µM. In a few lines:
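A549 ARE_Fluc cells (5000/well, 5% FBS OPTI-MEM) pre-incubated 2 h, then treated with compounds 18-24 h at 37C/5% CO2 in concentration-response. CellTiter-Fluor viability read first; BugLite luciferase luminescence after 15 min at room temperature gives Nrf2 activity.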
For orientation: In qHTS, concentration-response curves come from the screen itself.
As to `Cc1ccccc1Nc1nn2c(=O)c3ccc(C(=O)NCCc4ccc(Cl)cc4)cc3nc2s1`, the Potency result is “inactive”.

Turning to `O=C1CC(c2ccccc2)=NN1c1ccc([N+](=O)[O-])cc1`, the Potency entry is “inactive”.

`Cn1ccc(NC(=O)Nc2ccc(Cl)cc2)n1`: the Potency result is “inactive”.

`Cc1cccc(CSc2nc3ccncc3n2Cc2ccc(C(=O)O)cc2)c1`: the Potency entry was “inactive”.

Regarding `OCC(O)C1OCOC(C(O)CO)C1O` (stereo not given), the Potency entry was “inactive”.

`C/C(=N\NC(=O)Cc1ccc(F)cc1)c1ccc(F)cc1`: the Potency result is “inactive”.

With `Cc1cn(COC/C=C/c2ccccc2)c(=O)[nH]c1=O`, the Potency result is “inactive”.

For `COc1ccc(C(=O)NC2CC(C)(C)Cc3c2cnn3-c2ccccc2)c(OC)c1` (stereo not given), the Potency was 18.4 µM (active).

On to `COc1ccc(S(=O)(=O)N2CCc3ccccc32)cc1C(=O)Nc1cc(S(C)(=O)=O)ccc1Cl`, for which the Potency entry is “inactive”.

As for `CC(=O)c1ccccc1NC(=O)C1CC(=O)N(c2ccc3c(c2)OCCO3)C1` (stereo not given), the Potency result is “inactive”.

On to `Cc1onc(-c2c(Cl)cccc2Cl)c1C(=O)NNC(=O)c1c(-c2c(Cl)cccc2Cl)noc1C`, for which the Potency result is “inactive”.

Turning to `Cc1cc([N+](=O)[O-])c(=O)[nH]c1C`, the Potency entry was “inactive”.

As to `Cc1ccc(S(=O)(=O)NCC2CCC(C(=O)N3CCOCC3)CC2)cc1` (stereo not given), the Potency entry is “inactive”.

`Cc1ccccc1NC(=O)NNC(=O)OC(C)(C)C`: the Potency result was “inactive”.

On to `O=c1[nH]c(=O)c2nc3ccccc3nc2[nH]1`, for which the Potency result was “inactive”.

In the case of `Cc1cc(C)cc(NS(=O)(=O)c2ccc(F)cc2)c1`, the Potency entry was “inactive”.

Take `Cc1ccc(NC(=O)CCCNC(=O)c2ccc(Cl)cc2)cc1S(=O)(=O)N1CCOCC1`: the Potency result was “inactive”.

Turning to `O=c1c([N+](=O)[O-])cc(C(F)(F)F)cn1Cc1cccc(Cl)c1`, the Potency entry is “inactive”.

Take `Cc1ccc(C)c(S(=O)(=O)N2CCN(c3ncnc4sccc34)CC2)c1`: the Potency was 18.4 µM (active).

Take `O=C(Nc1ccc(Cl)cc1)c1cccc(OC(=S)N2CCOCC2)c1`: the Potency was 23.1 µM (active).

Consider `Cc1cccc(NC(=O)CSc2nc(-c3ccco3)cc(C(F)(F)F)n2)c1C`, for which the Potency entry was “inactive”.

Take `Cc1noc(C)c1NC(=O)Nc1ccc2c(c1)C(=O)N([C@H](C)CO)C[C@H](C)[C@@H](CN(C)C(=O)Nc1ccc(C(F)(F)F)cc1)O2`: the Potency entry was “inactive”.

As to `CCOc1ccc(S(=O)(=O)Nc2ccc3oc4c(c3c2)CC(C)CC4)cc1` (stereo not given), the Potency entry is “inactive”.

`Cc1ccc(C)c(N2CCN(C(=O)C3CCC(CNS(=O)(=O)c4cccs4)CC3)CC2)c1` (stereo not given): the Potency was 18.4 µM (active).

Turning to `COc1ccc(CNC(=O)CCc2c(C)nn(-c3ccc(N4CCCC4)nn3)c2C)cc1`, the Potency result is “inactive”.

Regarding `COc1cc(OC)cc(-c2c(-c3cccs3)c3cc(-c4ccc(OC)nc4)ccc3n2C)c1`, the Potency result is “inactive”.

In the case of `O=C(CN1C(=O)NC2(CCCCCCC2)C1=O)NCc1ccc(F)cc1`, the Potency entry was “inactive”.

For `Cc1ccc(NC(=O)NC2CCCCC2)cc1S(=O)(=O)N1CCOCC1`, the Potency result is “inactive”.

For the molecule `NS(=O)(=O)c1ccc(CCNC(=O)Nc2ccc(Cl)cc2)cc1`, the Potency result was “inactive”.

On to `C[C@H](CO)N1C[C@H](C)[C@@H](CN(C)Cc2ccc(-c3ccccc3)cc2)Oc2ccc(NC(=O)Cn3cnnn3)cc2C1=O`, for which the Potency result is “inactive”.

`COC(=O)c1c(NC(=O)CCCC(=O)O)sc2c1CCCCC2`: the Potency is 5.17 µM (active).

Regarding `Cc1ccc(Cn2cc(CCC(=O)NCc3ccc(OC(C)C)cc3)c3ccccc32)cc1`, the Potency result was “inactive”.

For the molecule `CC(=O)c1cccc(NC(=O)c2cc(C)nn2-c2ccccc2)c1`, the Potency result was “inactive”.

For `Cc1cc(OCC(=O)NCC2(N(C)C)CCCCC2)cc(C)c1Cl`, the Potency result was “inactive”.

Regarding `CCOC(=O)c1ccc(NC(=O)c2nc[nH]c2C(=O)NCc2ccccc2)cc1`, the Potency result is “inactive”.

`COc1ccccc1Nc1nc(N)nc(N)c1S(=O)(=O)c1ccccc1`: the Potency entry was “inactive”.

Regarding `CC(C)S(=O)(=O)c1csc(NC(=O)Nc2ccc(Cl)cc2)c1Cl`, the Potency is 20.6 µM (active).

With `COc1ccc(C2Nc3ccccc3C(=O)N2Cc2ccc(CNC(=O)CO)cc2)cc1COc1ccc(NC(C)=O)cc1` (stereo not given), the Potency result is “inactive”.

For `Cc1sc2nc(CC(N)=O)[nH]c(=O)c2c1-c1ccccc1`, the Potency result was “inactive”.

With `COc1cccc(C2C(C(=O)Nc3ccc(C)cc3C)=C(C)Nc3c(C(=O)Nc4ccccc4)cnn32)c1` (stereo not given), the Potency result was “inactive”.

As for `Cc1ccc(NS(=O)(=O)c2cccs2)cc1S(=O)(=O)N1CCCCCC1`, the Potency is 7.31 µM (active).

For the molecule `CC[C@]12c3[nH]c4ccc(OC)cc4c3CCN1C(=O)C(CC(=O)NCc1ccco1)C[C@@H]2C(=O)N1CCN(C(=O)C2CC2)CC1` (stereo not given in full), the Potency result is “inactive”.

For `CC(C)(C)n1nnnc1C(c1ccc(F)cc1)N1CCN(Cc2ccc3c(c2)OCO3)CC1` (stereo not given), the Potency entry was “inactive”.

With `CCNC(=O)c1ccc(OCC(=O)Nc2ccc(F)cc2)c(OC)c1`, the Potency result is “inactive”.

On to `COc1ccc(C(CNC(=O)c2cccc(S(=O)(=O)Nc3ccccc3Cl)c2)N2CCOCC2)cc1` (stereo not given), for which the Potency was 18.4 µM (active).

In the case of `COc1ccc(C(=O)C[n+]2ccc(N)c(C)c2C)cc1`, the Potency is 5.8 µM (active).

As to `Cc1cccc(NC(=S)N2CCC(C(=O)c3ccc(F)cc3)CC2)c1`, the Potency entry was “inactive”.

Regarding `COc1cc(CN(CC2CCCO2)C(=O)c2ccccc2F)cc(OC)c1OC` (stereo not given), the Potency result was “inactive”.

For `CCN(CC)S(=O)(=O)c1ccc(NC(=O)c2cccnc2Cl)c(NC(=O)c2cccnc2Cl)c1`, the Potency is 20.6 µM (active).

As for `CCN(CC)c1nc(C#N)nc(OC)n1`, the Potency entry was “inactive”.

On to `CN(C(=O)c1cccc(NC(=O)C2CCN(C(=O)OC(C)(C)C)CC2)c1)C1CCC1`, for which the Potency entry was “inactive”.

For `COc1ccc(C(=O)C[n+]2ccc(C)cc2)cc1`, the Potency entry was “inactive”.

Consider `Cc1cc2c(s1)c1cnn(Cc3cc(F)c(Cl)cc3Cl)c(=O)c1n2C`, for which the Potency result is “inactive”.

As for `CN(C)C(=S)N=c1ssc(=S)n1Cc1ccco1`, the Potency entry was “inactive”.

With `N#CC(C#N)=CN=c1ccn(Cc2ccc(Cl)cc2Cl)cc1`, the Potency is 1.84 µM (active).

With `CCOC(=O)c1c(C)[nH]c(C)c1S(=O)(=O)N(C)CC(=O)N1CCN(c2ccccc2)CC1`, the Potency result was “inactive”.

For the molecule `O=C(NN=Cc1ccccc1O)NN=Cc1ccccc1O`, the Potency result is “inactive”.

In the case of `Cc1ccc(NC(=O)CCNC(=O)c2ccc([N+](=O)[O-])cc2)cc1S(=O)(=O)N1CCOCC1`, the Potency result was “inactive”.

With `Cc1nc2ccn(Cc3cccnc3)c(=O)c2cc1C(=O)N1CCN(c2ccccc2F)CC1`, the Potency entry is “inactive”.

With `O=C1C=C(c2ccnc3cc(Cl)ccc23)C[C@@H](c2ccc3c(c2)OCO3)C1`, the Potency was 9.2 µM (active).
